In all, about 420,000 compounds went through this assay and about 64,000 (15%) were called active. Roughly 27% stayed inconclusive and do not appear here. These entries were drawn from the full list. Unmarked numbers belong to inactive results. Calls follow the shape of the dose curve; as a rule, active = well fitted inhibition curve with a large enough effect; inconclusive = small, poorly fitted or top-dose-only effect; inactive = flat fitted curve, though single readings scatter.
assay: qHTS for Inhibitors of human tyrosyl-DNA phosphodiesterase 1 (TDP1): qHTS in cells in absence of CPT; conditions: DT40 Tdp1-/- hTDP1 cells, no CPT, ATP luminescence, 48 h; activity change, negative = growth inhibition: at 46.2 µM (top of the series); also: nearly all actives have a fitted effect of over 55% in size
How it was run: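 Growth of hTDP1-complemented DT40 Tdp1-knockout cells is measured by ATP luminescence after at least 48 hr compound exposure at 37 °C, with DMSO substituting for the 20 nM CPT used in the parallel screen.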
% is scaled to controls: 0 for no effect and ±100 for the full control effect; potency is read from the fitted curve at half-maximal effect.

Structure (SMILES)	activity change, negative = growth inhibition	Potency
COC(CCN(C)C)(c1ccccc1)c1ccccc1	-6.55%	
CCOc1ccc(S(=O)(=O)N2CCN(C(=O)c3oc4ccccc4c3C)CC2)cc1	-29.3%	
CCOc1ccc(C2c3[nH]c4ccccc4c3CCN2Cc2cccn2-c2ncccn2)cc1 (stereo unspecified)		13 µM (active)
c1ccc(CCc2ccccn2)cc1	-2.35%	
Cc1cccc(C(=O)NC(=S)N2CCN(c3ccc([N+](=O)[O-])cc3)CC2)c1		16.4 µM (active)
Cc1cc(N2C(=O)c3ccc(C(=O)NCc4ccccc4)cc3C2=O)no1	0.0239%	
Cn1nc(C(C)(C)C)c([N+](=O)[O-])c1C(N)=O	-6.79%	
O=C(CN1CCN(c2ncc(C(F)(F)F)cc2Cl)CC1)Nc1ccc2c(c1)OCO2	-4.82%	
COCCCn1c(C(=O)NC2CCCCC2)cc2c(=O)n3cccc(C)c3nc21		16.4 µM (active)
O=C(O)c1ccc(/C=C2\SC(=S)N(NC(=O)c3ccc(Br)cc3)C2=O)cc1	-2.08%	
COc1ccccc1-c1nnc(NC(=O)c2cccc(N3C(=O)CCC3=O)c2)o1	7.07%	
COC(=O)Cn1c(=NC(=O)c2cc(OC)c(OC)c(OC)c2)sc2cc(OC)ccc21	-24.5%	
CCC(=O)N1CCc2cc(Br)cc(S(=O)(=O)CCC(=O)NCc3ccccc3OC)c21	-6.88%	
COc1ccc(CCNC(=O)Nc2ccc3c(c2)c(=O)n(C)n3C)cc1OC	-3.91%	
CCCOC(=O)c1cc2ccccc2oc1=O	-15.6%	
CCCCNCc1ccc(SC)cc1	-13.6%	
O=C(N/N=C/c1ccccc1O)/C(=C/c1ccccc1)CCO		5.17 µM (active)
COc1ccccc1NC(=O)c1sc2nc(C)c(C(=O)Nc3ccc(Cl)cc3)c(-c3ccc(Br)cc3)c2c1N		16.4 µM (active)
CNC(=S)N1CCN(c2ccccn2)CC1	0.242%	
O=C1c2ccccc2S(=O)(=O)c2cc(N3CCN(c4ccccn4)CC3)ccc21	-5.63%	
CCOC(=O)Cn1nnnc1C	-9.63%	
CCN1C(=O)N[C@@H](c2ccccc2)[C@H](C(C)=O)[C@H]1C	-1.65%	

Structure (SMILES)	activity change, negative = growth inhibition	Potency
Cc1ccccc1N1CC(C(=O)Nc2nnc(SCCC3OCCO3)s2)CC1=O (stereo unspecified)	-21.1%	
CC1(c2nnc(-c3ccncc3)o2)CC(c2cccnc2)=NO1 (stereo unspecified)	-1.46%	
O=C1NC2(CCCCC2)N=C1c1ccccc1	0.724%	
CCCCN1C(=O)CC(N2CCOCC2)C1=O (stereo unspecified)	-1.99%	
Cc1oc(C(N)=O)cc1COc1ccc(C(N)=O)cc1	-8.07%	
S=c1[nH]nc(-c2ccc(Cl)cc2)n1CC1CCCO1 (stereo unspecified)	-20.9%	
CCC(=O)N1CCc2cc(Br)c(S(=O)(=O)NCCN3CCCCC3CC)cc21 (stereo unspecified)	6.25%	
CC1(C)C(=O)C2(CCCCC2)C(=O)OC1c1cccs1 (stereo unspecified)	-15.1%	
Cc1ccc(OCC(=O)Oc2ccccc2[N+](=O)[O-])cc1	0.798%	
O=C1CCC(C(=O)OCC(=O)Nc2ccc(OC(F)F)cc2)=NN1	2.66%	
CCc1ccc(NC(=O)Cn2nnc(C(=O)NCc3ccc4c(c3)OCO4)c2N)cc1	-16.8%	
Cc1cc(C)n2nc(C(=O)OC(C)C(=O)c3cc(C)c(C)cc3C)nc2n1 (stereo unspecified)	-7.26%	
CCCn1nc(C(=O)Nc2ccc3nc(C)sc3c2)c2ccccc2c1=O		18.4 µM (active)
O=C(COc1ccccc1F)NNC(=O)c1ccc(N2CCCCC2)c([N+](=O)[O-])c1	-82%	
COc1ccc(NC(=O)CCN2CCCC2)c(OC)c1	0.0354%	
CC(=O)NCC(=O)N1CCC(n2nccc2NC(=O)CCCc2ccccc2)CC1	-7.46%	
COc1ccc(NS(=O)(=O)c2ccc(C)c(C(=O)N(C)Cc3ccc(OC)cc3OC)c2)cc1		18.4 µM (active)
COc1ccccc1C1/C(=C(/O)c2ccc(OC(C)C)cc2)C(=O)C(=O)N1c1cc(C)on1 (stereo unspecified)	-14.2%	
Cn1c(Nc2ccccc2)cc(=O)n(C)c1=O	1.8%	
CCCN1C(=O)C(O)(CC(=O)c2ccc(CC)cc2)c2cc(Br)ccc21 (stereo unspecified)		6.51 µM (active)
COc1ccccc1NC(=O)c1oc2ccccc2c1NC(=O)C(C)C		16.4 µM (active)
COc1cc2c(cc1OC)C(/C=C/c1ccco1)=NCC2		13 µM (active)

Structure (SMILES)	activity change, negative = growth inhibition	Potency
COc1ccccc1C1=CC(=O)CCC1	-12%	
CC(=O)Nc1ccc(S(=O)(=O)N(CCc2ccccc2)CC(=O)N/N=C/c2ccc(C(=O)O)cc2)cc1	-16.1%	
COc1cccc(-c2nc3nc(C)cc(C)n3c2NC2CCCCC2)c1		20.6 µM (active)
Cc1csc2nc(O)c(C(=O)NCCN3CCOCC3)c(=O)n12	-6.85%	
O=C(c1ccc(N2CCOCC2)c([N+](=O)[O-])c1)N1CCN(S(=O)(=O)c2cccs2)CC1		16.4 µM (active)
CCOC(=O)CNC(=O)c1cc2c(=O)n3cccc(C)c3nc2s1	-11.8%	
O=C(CCC(=O)N1CC2CCCN2c2ccccc21)NCc1ccccc1Cl (stereo unspecified)		16.4 µM (active)
C=CC1=C(C(=O)O)N2C(=O)[C@@H](NC(=O)/C(=N\OCC(=O)O)c3csc(N)n3)[C@H]2SC1	-8.95%	
Cc1ccc2[nH]cc(CCCN3C(=O)c4ccccc4C3=O)c2c1	-3.71%	
O=S(=O)(O)CCN1CCOCC1	-6.34%	
CCOc1ccccc1NS(=O)(=O)c1c[nH]c(C(=O)OC)c1	-29.1%	
CCOC(=O)C1(CCOc2ccccc2)CCN(Cc2ccc(C#CCCO)cc2)CC1		16.4 µM (active)
CCOC(=O)c1cc2occc2n1CC(=O)N1CCN(C(=O)c2ccco2)CC1	-21.7%	
CCCCCCCC[n+]1cccc(C(=O)N2c3c(nc(N)[nH]c3=O)NC(C)C2C)c1 (stereo unspecified)	-7.83%	
COc1ccc(/C=C(\NC(=O)c2ccccc2)C(=O)NCCN2CCOCC2)cc1OC	-21.7%	
Cc1ccc(S(=O)(=O)N2[C@@H](Cc3ccccc3)CO[C@H]2CC(=O)OCc2ccccc2)cc1		23.1 µM (active)
Cn1c(=O)c2c(nc(CN3CCOCC3)n2Cc2ccccc2)n(C)c1=O	-21.3%	
C=CCn1c(C)cc(C2=NNC(=NCC)SC2)c1C		20.6 µM (active)
Cc1ccc(S(=O)(=O)Nc2ccccc2CNc2c(C)n(C)n(-c3ccccc3)c2=O)cc1	1.18%	
CCOc1cc(C2C(C(=O)Nc3ccc(OC)cc3)=C(C)Nc3nc(SC)nn32)ccc1O (stereo unspecified)	-2.38%	
O=C(NCCc1ccccc1)c1cnc2sc(N3CCCC3)nn2c1=O		20.6 µM (active)
COc1ccc(C2(C)NC(=O)N(CC(=O)c3ccc4c(c3)OCO4)C2=O)cc1 (stereo unspecified)	-20.5%	

Structure (SMILES)	activity change, negative = growth inhibition	Potency
COCCOC(=O)C1=C(C)NC(=O)CC1c1cc2c(cc1Br)OCO2 (stereo unspecified)	-12.9%	
Cc1c(CN2CCCCC2)c(O)n(CCO)c(=O)c1C#N	3.18%	
COc1ccc(N2CCN(C(C)=C3C(=O)c4ccccc4C3=O)CC2)cc1	1.97%	
CCN(CC(=O)Nc1cc(Cl)ccc1C)C(=O)CN1C(=O)NC2(CCCC2)C1=O	-2.6%	
COc1ccc(Nc2cc(=O)n(-c3ccccc3)c3c2c(=O)n(C)c(=O)n3C)cc1	-18.7%	
CC1CC(C)CN(C(=O)C2CC(=O)N(c3ccc(F)cc3)C2)C1 (stereo unspecified)	-1.19%	
CCOC(=O)CSc1nncc2ccc(OC)c(OC)c12	-14.7%	
CCN(C(=O)Cn1c(=O)nc(-c2ccccc2)c2cc(Cl)ccc21)c1cccc(C)c1	-6.07%	
COc1cccc(C(=O)Nc2cc3c(cc2Br)OCCCO3)c1	-42%	
CCn1ccnc1CNC(=O)CC1C(=O)NCCN1CCCc1ccccc1 (stereo unspecified)	9.87%	
CSCCC(NS(=O)(=O)c1ccc(C)cc1)C(=O)N1CCCC1 (stereo unspecified)	-3.98%	
O=C(O)c1ccccc1Cc1ccc(F)c2ccccc12	3.98%	
Cc1cc(C)cc(NC(=O)CCN2C(=O)c3ccccc3C2=O)c1	-11.8%	
CCOc1ccc(N2C(=O)CN(c3cccc4ccccc34)C2=S)cc1	-24.5%	
COc1ccc(/C=C(\C#N)C(=O)ONC2=NCCCCC2)cc1		20.6 µM (active)
N#CCSc1ccccc1NC(=O)CN1C(=O)NC(CCc2ccccc2)C1=O (stereo unspecified)	-11.9%	
Cc1ccc(SCc2c(C(=O)N/N=C/C3CC=CCC3)nnn2-c2nonc2N)cc1 (stereo unspecified)	-24.7%	
COc1ccc(C(=O)NC(=S)NNC(=O)CCc2ccccc2)cc1		6.51 µM (active)
CCOc1ccccc1-n1c(SCC(=O)N2CCCC2)nnc1-c1ccoc1C	-5.39%	
CN(C)c1ccc(C(CNS(=O)(=O)c2cc(F)ccc2F)N2CCOCC2)cc1 (stereo unspecified)	5.48%	
CN(C)S(=O)(=O)c1ccc(NC(=O)COC(=O)Cn2[nH]c(=O)c3ccccc3c2=O)cc1	4.3%	
COc1ccc2c(c1OC)C(=O)OC2c1c(O)nc(SC)n(-c2ccccc2)c1=O (stereo unspecified)	2.17%	

Structure (SMILES)	activity change, negative = growth inhibition	Potency
CCOC(=O)C1CCN(S(=O)(=O)c2cc(F)ccc2OC)CC1	-17.4%	
Cc1cc(C(=O)N/N=C/c2ccccc2[N+](=O)[O-])c(C)o1	-20.6%	
O=C(Oc1cccc(N2C(=O)C3C4c5ccccc5C(c5ccccc54)C3C2=O)c1)c1ccco1 (stereo unspecified)		29.1 µM (active)
COc1ccccc1C(=O)NCC(=O)OCC(=O)NNC(=O)c1ccc(Br)cc1	-3.83%	
Cc1cc(C(=O)OCC(=O)Nc2ccccc2Cl)c(C)o1	-1.32%	
c1ccc(CC2CCN(c3nc4ccccc4n4cnnc34)CC2)cc1	-8.6%	
COc1ccc(N(C)C(=O)C2CCN(S(=O)(=O)c3cc(Br)cc4c3N(C(C)=O)CC4)CC2)cc1	-24%	
C#CCNc1ccc(C(=O)OCC)cc1	-31.1%	
CCc1nc2cccnc2n1-c1ccc(C(=O)O)cc1	7.89%	
Cc1nn(-c2ccccc2)c(C)c1C(=O)OCC(=O)NC(=O)NC1CCCCC1		29.1 µM (active)
O=C(Nc1ccc(F)cc1)N1CCN(c2ccc(F)cc2)CC1	-1.59%	
Cc1ccc(NC(=O)/C(=C\c2ccccc2)NC(=O)c2ccco2)cc1	8.92%	
C=CC(=O)c1ccc2ccccc2c1		2.31 µM (active)
CCOc1ccc(NC(=O)[C@H](C)NC(=O)C2CC(=O)N(c3ccc(OC)cc3)C2)cc1 (stereo partly specified)	33.1%	
COc1ccc(N(C(=O)c2cccnc2)S(=O)(=O)c2ccc(OC)c(OC)c2)cc1	-21%	
CC(=O)N1Cc2cc(C(=O)NCc3cccc(F)c3)nc(-c3cccc(C4=CCCCC4)c3)c2[C@H]1CCO		16.4 µM (active)
CCOC(=O)N1CCN(S(=O)(=O)c2ccc(Br)cc2)CC1	2.06%	
CCOC(=O)n1c(SCC(=O)N(CC)CC)nc2ccccc21	-16.7%	

Source: PubChem BioAssay AID686978 (National Center for Advancing Translational Sciences (NCATS), 2013)
